Measured values taken from PubChem BioAssay (NCI).
“And” between values parts separate entries of the source, which are not always exact repeats. Equal values may be shown once. Compounds without any hit were thinned out: in the full panel of roughly 83,000, 20% have a hit.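 Testing used 96-well plates and a 48-hour single-concentration exposure. Example: -40 means 40% of the starting cells died.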 The source made the active and inactive calls. How the source made its calls: active means growth percent below 10; inactive means the rest.

Assays:
Assay in all cases: NCI-60 one-dose screen, 48 h (100 = growth as untreated, 0 = no growth, -100 = all killed)
BT-549 breast = system: BT-549 breast
MDA-MB-435 melanoma = system: MDA-MB-435 melanoma
MCF7 breast = system: MCF7 breast
HCT-116 colon = system: HCT-116 colon
HCC-2998 colon = system: HCC-2998 colon
KM12 colon = system: KM12 colon

Q: With `CCOC(=O)C(NC(=O)C(Cc1ccc(N(CCCl)CCCl)cc1)NC(C)=O)C(C)C` (centres undefined) as the compound, how does the growth (BT-549 breast; 10 µM unless noted) read?
A: Its growth is 87% (inactive).

Q: And the growth (MDA-MB-435 melanoma; 10 µM unless noted)?
A: The growth was 101% (inactive).

Q: And the growth (MCF7 breast; 10 µM)?
A: The growth was 61.9% (inactive).

Q: What about the growth (HCT-116 colon; 10 µM unless noted) of the same compound?
A: The growth was 77.2% (inactive).

Q: What about the growth (HCC-2998 colon; 10 µM unless noted) of the same compound?
A: The growth was 73.2% (inactive).

Q: And the growth (KM12 colon; 10 µM unless noted)?
A: The growth was 94.8% (inactive).

Q: Which results are given for `COC1CC(CC2CCC(C)C(C(C)C(=O)O)O2)OC2(OC(C)(C3CCC(C)(C4OC(C5OC(O)(CO)C(C)CC5C)CC4C)O3)CC2C)C1C` (centres undefined)?
A: growth (BT-549 breast; 10 µM unless noted): -52.6% (active); growth (MDA-MB-435 melanoma; 10 µM unless noted): -91.7% (active); growth (MCF7 breast; 10 µM): 8.04% (active); growth (HCT-116 colon; 10 µM unless noted): 3.98% (active); growth (HCC-2998 colon; 10 µM unless noted): -10% (active); growth (KM12 colon; 10 µM unless noted): -33.4% (active)

Q: With `CC[C@](O)(C(=O)O)c1cc2n(c(=O)c1CO)Cc1cc3ccccc3nc1-2` as the compound, how does the growth (BT-549 breast; 10 µM unless noted) read?
A: The growth was -34.5% (active).

Q: What about the growth (MDA-MB-435 melanoma; 10 µM unless noted) of the same compound?
A: Its growth is -81% (active).

Q: What about the growth (MCF7 breast; 10 µM) of the same compound?
A: Its growth is 1.99% (active).

Q: And the growth (HCT-116 colon; 10 µM unless noted)?
A: The growth was -26.6% (active).

Q: What about the growth (HCC-2998 colon; 10 µM unless noted) of the same compound?
A: The growth was -61.6% (active).

Q: What about the growth (KM12 colon; 10 µM unless noted) of the same compound?
A: The growth was -29.9% (active).

Q: Which results are given for `O=C1c2ccccc2C(=O)C(Cl)C1Cl` (centres undefined)?
A: growth (BT-549 breast; 10 µM unless noted): 78.5% (inactive); growth (MDA-MB-435 melanoma; 10 µM unless noted): 95.9% (inactive); growth (MCF7 breast; 10 µM): -62.2% (active); growth (HCT-116 colon; 10 µM unless noted): -95.7% (active); growth (HCC-2998 colon; 10 µM unless noted): 111% (inactive); growth (KM12 colon; 10 µM unless noted): 56.8% (inactive)

Q: With `Cc1c(N)nc([C@H](CC(N)=O)NC[C@H](N)C(N)=O)nc1C(=O)N[C@H](C(=O)N[C@H](C)[C@@H](O)[C@H](C)C(=O)N[C@H](C(=O)NCCc1nc(-c2nc(C(=O)NCCC[S+](C)C)cs2)cs1)[C@@H](C)O)C(OC1OC(CO)C(O)C(O)C1OC1OC(CO)C(O)C(OC(N)=O)C1O)c1cnc[nH]1` (some centres undefined) as the compound, how does the growth (BT-549 breast; 10 µM unless noted) read?
A: Its growth is 54% [2.5 µM] (inactive).

Q: And the growth (MDA-MB-435 melanoma; 10 µM unless noted)?
A: The growth was 85.1% [2.5 µM] (inactive).

Q: And the growth (MCF7 breast; 2.5 µM)?
A: The growth was 52.9% (inactive).

Q: And the growth (MCF7 breast; 25 µM)?
A: The growth was 15.6% (inactive) and 0.932% (active).

Q: And the growth (HCT-116 colon; 10 µM unless noted)?
A: Its growth is 34.2% [2.5 µM] (inactive).

Q: What about the growth (HCC-2998 colon; 10 µM unless noted) of the same compound?
A: The growth was 5.84% [2.5 µM] (active).

Q: And the growth (KM12 colon; 10 µM unless noted)?
A: Its growth is 80.9% [2.5 µM] (inactive).

Q: Which growth (BT-549 breast; 10 µM unless noted) does the source give for `CC[C@@]1(O)C[C@H](OC2CC(N(C)C)C(OC3CC(O)C(OC4CCC(=O)C(C)O4)C(C)O3)C(C)O2)c2c(cc3c(c2O)C(=O)c2c(O)ccc(O)c2C3=O)[C@H]1C(=O)OC` (some centres undefined) here?
A: Its growth is -4.5% (active).

Q: What about the growth (MDA-MB-435 melanoma; 10 µM unless noted) of the same compound?
A: Its growth is -2.5% (active).

Q: And the growth (MCF7 breast; 10 µM)?
A: Its growth is 0.371% (active).

Q: And the growth (HCT-116 colon; 10 µM unless noted)?
A: The growth was -58.7% (active).

Q: And the growth (HCC-2998 colon; 10 µM unless noted)?
A: Its growth is -77.5% (active).

Q: And the growth (KM12 colon; 10 µM unless noted)?
A: The growth was -14.9% (active).

Q: What does the source list for `CC1=C2C(=O)[C@H]3[C@@H](CC=C4C[C@@H](O)CC[C@@]43C)[C@@H]2CC[C@]12O[C@@H]1C[C@H](C)CN[C@H]1[C@H]2C`?
A: growth (MDA-MB-435 melanoma; 10 µM unless noted): 98.2% (inactive); growth (MCF7 breast; 10 µM): 91.6% (inactive); growth (HCT-116 colon; 10 µM unless noted): 45.5% (inactive); growth (HCC-2998 colon; 10 µM unless noted): 141% (inactive); growth (KM12 colon; 10 µM unless noted): 112% (inactive)

Q: What does the source list for `Oc1cccc2cccnc12`?
A: growth (BT-549 breast; 10 µM unless noted): 106% (inactive) and 113% (inactive) and 101% (inactive); growth (MDA-MB-435 melanoma; 10 µM unless noted): 101% (inactive) and 110% (inactive) and 119% (inactive); growth (MCF7 breast; 10 µM): 1.86% (active) and 103% (inactive) and 104% (inactive); growth (HCT-116 colon; 10 µM unless noted): 47.6% (inactive) and 108% (inactive) and 113% (inactive); growth (HCC-2998 colon; 10 µM unless noted): 100% (inactive) and 103% (inactive) and 123% (inactive); growth (KM12 colon; 10 µM unless noted): 102% (inactive) and 106% (inactive) and 103% (inactive)

Q: For `CC[C@@]1(O)C(=O)OCc2c1cc1n(c2=O)Cc2cc3ccccc3nc2-1`, which growth (BT-549 breast; 10 µM unless noted) is on record?
A: The growth was -39.9% (active).

Q: What about the growth (MDA-MB-435 melanoma; 10 µM unless noted) of the same compound?
A: Its growth is -81.5% (active).

Q: What about the growth (MCF7 breast; 10 µM) of the same compound?
A: The growth was 2.07% (active).

Q: What about the growth (HCT-116 colon; 10 µM unless noted) of the same compound?
A: Its growth is -12.5% (active).

Q: What about the growth (HCC-2998 colon; 10 µM unless noted) of the same compound?
A: The growth was -73.8% (active).

Q: What about the growth (KM12 colon; 10 µM unless noted) of the same compound?
A: Its growth is -42.1% (active).

Q: For `CO[C@H](/C(C)=C/C=C/C(C)=C/c1coc(C)n1)[C@H](C)[C@H]1C[C@@H](O)[C@@]2(C)O[C@H]2/C=C/[C@@H](C)[C@@H]2C[C@@H](CC(=O)O2)C[C@H]2O[C@@H]2C(=O)O1`, which growth (BT-549 breast; 10 µM unless noted) is on record?
A: The growth was 8.66% (active).

Q: And the growth (MDA-MB-435 melanoma; 10 µM unless noted)?
A: The growth was -59.2% (active).

Q: And the growth (MCF7 breast; 10 µM)?
A: Its growth is 14.7% (inactive).

Q: And the growth (HCT-116 colon; 10 µM unless noted)?
A: Its growth is 4.48% (active).

Q: And the growth (HCC-2998 colon; 10 µM unless noted)?
A: Its growth is -25.4% (active).

Q: And the growth (KM12 colon; 10 µM unless noted)?
A: The growth was -17.9% (active).

Q: With `COc1ccc(OC)c(/C=C/[N+](=O)[O-])c1` as the compound, how does the growth (BT-549 breast; 10 µM unless noted) read?
A: Its growth is -45.5% (active).

Q: What about the growth (MDA-MB-435 melanoma; 10 µM unless noted) of the same compound?
A: The growth was 7.04% (active).

Q: And the growth (MCF7 breast; 10 µM)?
A: Its growth is -1.64% (active).

Q: And the growth (HCT-116 colon; 10 µM unless noted)?
A: The growth was -81.5% (active).

Q: And the growth (HCC-2998 colon; 10 µM unless noted)?
A: Its growth is -82.4% (active).

Q: And the growth (KM12 colon; 10 µM unless noted)?
A: Its growth is 11.7% (inactive).

Q: With `C[C@]12CC[C@H](O)CC1=CC[C@@H]1[C@@H]2CC[C@]2(C)C(=O)CC[C@@H]12` as the compound, how does the growth (BT-549 breast; 10 µM unless noted) read?
A: The growth was 98.3% (inactive).

Q: What about the growth (MDA-MB-435 melanoma; 10 µM unless noted) of the same compound?
A: The growth was 90.3% (inactive).

Q: What about the growth (MCF7 breast; 10 µM) of the same compound?
A: Its growth is 130% (inactive).

Q: And the growth (HCT-116 colon; 10 µM unless noted)?
A: Its growth is 91.6% (inactive).

Q: And the growth (HCC-2998 colon; 10 µM unless noted)?
A: The growth was 90.7% (inactive).

Q: And the growth (KM12 colon; 10 µM unless noted)?
A: The growth was 97.1% (inactive).

Q: With `S=C(SSC(=S)N1CCCCC1)N1CCCCC1` as the compound, how does the growth (BT-549 breast; 10 µM) read?
A: Its growth is 92% (inactive).

Q: What about the growth (BT-549 breast; 100 µM) of the same compound?
A: Its growth is -1.94% (active).

Q: What about the growth (MDA-MB-435 melanoma; 10 µM) of the same compound?
A: The growth was 99.3% (inactive).

Q: And the growth (MDA-MB-435 melanoma; 100 µM)?
A: The growth was -30.9% (active).

Q: What about the growth (MCF7 breast; 10 µM) of the same compound?
A: The growth was 80.1% (inactive).

Q: And the growth (MCF7 breast; 100 µM)?
A: The growth was -46.8% (active).

Q: And the growth (HCT-116 colon; 10 µM)?
A: The growth was 85.3% (inactive).

Q: What about the growth (HCT-116 colon; 100 µM) of the same compound?
A: Its growth is -76.4% (active).

Q: And the growth (HCC-2998 colon; 10 µM)?
A: The growth was 109% (inactive).

Q: And the growth (HCC-2998 colon; 100 µM)?
A: The growth was 22.3% (inactive).

Q: And the growth (KM12 colon; 10 µM)?
A: The growth was 102% (inactive).

Q: And the growth (KM12 colon; 100 µM)?
A: Its growth is -18.5% (active).

Q: With `CCCCCCCCCCCC1CCCC(C)N1` (centres undefined) as the compound, how does the growth (MDA-MB-435 melanoma; 10 µM unless noted) read?
A: Its growth is 71.8% (inactive).

Q: And the growth (MCF7 breast; 10 µM)?
A: Its growth is 44.1% (inactive).

Q: And the growth (HCT-116 colon; 10 µM unless noted)?
A: Its growth is 65% (inactive).

Q: And the growth (HCC-2998 colon; 10 µM unless noted)?
A: Its growth is -72.4% (active).

Q: What about the growth (KM12 colon; 10 µM unless noted) of the same compound?
A: Its growth is 44% (inactive).
